High-throughput results as filed in PubChem.
Shown are actives, neighbours in structure and some others; about 4.3% of the full set was active somewhere.
esBAF inh – Bmi1 luciferase reporter increase in mESCs, primary screen, esBAF inhibitor project, mouse ES cells, Bmi1 luciferase knock-in, single point | 24 h; 100% = twice the neutral-well signal | 350,000 tested, 2% active | reporter increase, % at 12.5 µM | AID 602393, 2012; in the data active = activation above about 40%; inconclusive = no clear call, values can overlap the other calls;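 note: 0% = median of the plate's neutral control wells and 100% = double that signal; a rise in the Bmi1 reporter signal indicates esBAF inhibition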
Wnt bcat act – Wnt/beta-catenin pathway activators, primary screen, cell-based, plate reader, single point; 300,000 tested, 1.2% active; Wnt/beta-catenin reporter cell assay, activator; activation, % at 9.35 µM; AID 743398, 2014; in the data active = activation above about 30%, passing the limit was not always enough; inconclusive = no clear call, values can overlap the other calls;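 note: 0% = neutral control wells and 100% = positive control wells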
MITF act – activators of MITF-driven TRPM1 promoter reporter, primary screen, cell-based, SK-MEL-5, luciferase, single point. activation, % at 12.5 µM. 300,000 tested, 0.75% active. SK-MEL-5 TRPM1-promoter luciferase, 24 h; % of positive control, neutral wells = 0. AID 588334, 2011;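 active = mean activation of at least 80% with every replicate also reaching 80%; inconclusive = mean reaches 80% but some replicate falls short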;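 note: 0% = neutral control wells and 100% = parthenolide positive control wells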
FGF22 binding – binders of human FGF22 protein, primary screen, FGF22 synaptogenesis inhibitor project, biophysical, thermal shift, single point; activity (Tm shift, normalised), % at 9.99 µM; 340,000 tested, 1.5% active; recombinant FGF22 thermal shift, SYPRO orange fluorescence; percent of sucrose octasulfate shift, DMSO zero;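 active = mean Tm shift, scaled 0 neutral to 100 positive control, at about 1.3% or above, every replicate too, limit read from the data; inconclusive = no clear call, values can overlap the other calls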
MLL AF4-AF9 inh – inhibitors of AF4 peptide binding to AF9, primary screen, biochemical, AlphaScreen, biotin-AF4 peptide, FLAG-AF9, single point; AID 651704, 2012; 350,000 tested, 0.47% active; inhibition, % at 10 µM; Protein AF-9 (Homo sapiens), P42568;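 active = every replicate reaching a set inhibition limit, whatever the replicate mean, cut at about 25% in these data; inconclusive = mean inhibition reaches that limit but some replicates miss it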;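 note: 0% = plate neutral control median and 100% = total signal loss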
Target sequence (P42568 whole entry, looked up): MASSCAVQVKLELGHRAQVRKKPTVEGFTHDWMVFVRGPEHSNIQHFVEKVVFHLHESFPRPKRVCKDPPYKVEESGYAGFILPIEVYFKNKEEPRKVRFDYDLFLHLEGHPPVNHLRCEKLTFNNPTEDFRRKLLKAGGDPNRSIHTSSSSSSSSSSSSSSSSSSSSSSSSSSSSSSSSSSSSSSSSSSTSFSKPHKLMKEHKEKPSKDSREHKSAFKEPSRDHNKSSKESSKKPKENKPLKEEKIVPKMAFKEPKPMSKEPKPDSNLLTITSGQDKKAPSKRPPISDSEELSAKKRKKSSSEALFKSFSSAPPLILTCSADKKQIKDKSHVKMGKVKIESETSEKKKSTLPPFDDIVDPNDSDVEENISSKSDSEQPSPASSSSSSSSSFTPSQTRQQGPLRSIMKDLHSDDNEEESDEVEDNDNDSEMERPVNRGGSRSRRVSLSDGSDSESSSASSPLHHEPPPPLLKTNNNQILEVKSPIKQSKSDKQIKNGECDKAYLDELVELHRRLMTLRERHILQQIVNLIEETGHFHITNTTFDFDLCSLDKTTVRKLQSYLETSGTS
SMARCA2 activ – SMARCA2 (BRM) function activators, primary screen, cell-based, luminescence, high throughput; activation, % at 9.1 µM; 370,000 tested, 1% active; MG213 cells, MMTV-luciferase reporter, dexamethasone, overnight; in the data active = activation above about 7.8%;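 note: 0% = vehicle wells and 100% = reference activator wells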
Starred values were filed as active, the others as inactive; ? = inconclusive; nt = not tested or not shown.

SMILES	esBAF inh	Wnt bcat act	MITF act	FGF22 binding	MLL AF4-AF9 inh	SMARCA2 activ
Cc1cc(OCc2cc(C(=O)N(C)CC3CCOCC3)no2)cc(C)c1Cl	50*	-4	47	0	0	-1
COc1ccccc1N(Cc1cc(=O)[nH]c2ccccc12)C(=O)c1cccc([N+](=O)[O-])c1	-6	-3	6	43*	nt	-2
CC(C)C(=O)Nc1cccc(NC(=S)NC(=O)c2ccc3c(c2)OCO3)c1	62*	27	76	0	-6	1
O=C(C1CCOCC1)N1[C@H](CO)[C@H]2c3ccccc3NC[C@H]21	-3	nt	nt	1	-17	nt
COCC#Cc1cnc2c(c1)C(=O)N([C@@H](C)CO)C[C@H](C)[C@@H](CN(C)C(=O)C1CCCCC1)O2	-1	nt	nt	0	-1	nt
COCCNC(=O)c1cc2c(s1)-c1ccc(Cl)cc1SC2	32	43*	42	0	2	3
Cc1cc(/C=C(/C#N)C(=O)Nc2ccccc2)c(C)n1-c1cccnc1	44*	nt	52	nt	nt	1
CCOc1cc(NC(=S)NCC2CCCO2)c(OCC)cc1NC(=O)c1ccccc1 (stereo unspecified)	15	-6	3	nt	nt	0
O=C(NCCc1c[nH]c2ccccc12)/C(=C/c1ccco1)NC(=O)c1ccco1	nt	1	-1	43*	-2	-1
COCC(=O)N1[C@@H](CO)[C@H](c2ccccc2)C12CN(C(=O)c1ccccc1)C2	nt	nt	nt	nt	-5	nt
COc1ccccc1NC(=O)N1C[C@@H](O)COC[C@@H]2O[C@H](CC(=O)NCc3ccccc3)CC[C@H]21	2	nt	nt	0	-6	nt
CCCCOc1ccc(C(=O)Nc2cccc(C)n2)cc1	21	nt	103*	nt	nt	-4
COCC(=O)N(C)C[C@H]1Oc2cc(C#CCN(C)C)ccc2S(=O)(=O)N([C@H](C)CO)C[C@H]1C	-1	nt	nt	0	-3	nt
COc1ccc(-c2cnc3c(c2)C(=O)N([C@@H](C)CO)C[C@@H](C)[C@@H](CN(C)C(=O)Cc2cccnc2)O3)cc1	0	nt	nt	0	-2	nt
Cc1nc2ccc(NC(=O)c3ccco3)cc2s1	nt	?	91*	0	0	7
CNS(=O)(=O)c1ccc(NC(=O)c2cnn3c(C(F)F)cc(-c4ccccc4)nc23)cc1	3	2	1	43*	0	0
Cc1csc(=O)n1CC(=O)OCc1cccc2ccccc12	58*	25	nt	nt	nt	4
CCCCn1c(N)c(N(CC)C(=O)c2cc(Br)ccc2Cl)c(=O)[nH]c1=O	nt	1	-2	44*	-3	0
N#Cc1ccc(C(=O)OCC(=O)Nc2cccc(S(=O)(=O)N3CCCCC3)c2)cc1	-1	-2	3	-1	1	-2
Cc1noc(C)c1NC(=O)Nc1cccc2c1O[C@H](CN(C)Cc1ccc(C(=O)O)cc1)[C@H](C)CN([C@@H](C)CO)C2=O	-4	nt	nt	0	0	nt
Cc1ccn2c(Cc3ccccc3)c(-c3ccc(F)cc3)nc2c1	45*	12	nt	0	3	1
Cc1cc2nc(SCC(=O)Nc3ccccc3C(=O)O)[nH]c2cc1C	nt	10	-14	2.2*	-5	5
Cc1noc(C)c1NC(=O)Nc1cccc2c1O[C@@H](CN(C)Cc1ccc(-c3ccccc3)cc1)[C@@H](C)CN([C@H](C)CO)C2=O	0	nt	nt	0	1	nt
CCc1cccc2c(C(=O)COC(=O)c3nccnc3N)c[nH]c12	79*	11	31	1	-2	1
COC(=O)Nc1nnc(-c2ccccc2OC)s1	nt	49*	45	0	-3	7
SMILES	esBAF inh	Wnt bcat act	MITF act	FGF22 binding	MLL AF4-AF9 inh	SMARCA2 activ
O=C(CN1CCCC1)NCC(=O)Nc1ccc(F)cc1	-5	0	-2	0	0	-3
CC1CCC(NC(=O)C2CCN(c3c4c(nc5ncnn35)CCC4)CC2)CC1 (stereo unspecified)	41*	nt	nt	nt	nt	nt
CC(C)CNC(=O)OCc1cn(Cc2ccc(Cl)cc2)nn1	nt	nt	nt	nt	nt	-2
CN(C)C(=O)c1ccc(-c2ccc3c(c2)[C@H]2[C@H](CCN2C(=O)c2ccc4c(c2)OCO4)[C@@H](CO)N3)cc1	-1	nt	nt	nt	nt	nt
COc1ccc(C(=O)NCc2ccc(N3CCN(C)CC3)cc2)cc1	0	-1	-4	0	-1	-1
CCC(=O)N(C)C[C@H]1Oc2ncc(-c3ccccc3F)cc2C(=O)N([C@@H](C)CO)C[C@H]1C	-2	nt	nt	0	-1	nt
C[C@H]1CN([C@@H](C)CO)C(=O)CCCn2nncc2CO[C@H]1CN(C)S(=O)(=O)c1ccc(F)cc1	1	-1	nt	0	-4	-3
Cc1nc(NC(=O)CCl)sc1C(=O)N(C)C	nt	0	-3	43*	-1	1
COc1ccc(-c2nnc(-c3cccnc3)o2)cc1	31	36*	nt	nt	nt	3
COc1ccc(OC)c(Cc2nnc(CCC(=O)N3CCCCC3c3nccs3)o2)c1 (stereo unspecified)	48*	40*	57	0	12	nt
O=C(C1CCC1)N1CC[C@@H]2[C@H](CO)Nc3ccc(C#Cc4ccc(F)cc4)cc3[C@@H]21	nt	nt	nt	nt	3	nt
Cc1noc(C)c1NC(=O)N(C)C[C@H]1Oc2c(NS(C)(=O)=O)cccc2C(=O)N([C@@H](C)CO)C[C@@H]1C	2	nt	nt	0	-13	nt
O=C(/C=C/c1ccco1)Nc1ccc2c(c1)OCO2	nt	33*	92*	0	1	3
COc1ccccc1C#CC1=CC(=O)CC(C)(C)C1	17	0	nt	0	8	5
Cc1sc2nc3ccc(N4CCCC4)nn3c(=O)c2c1C	52*	5	31	0	1	-5
Cc1ccc(S(=O)(=O)N2C[C@@H](O)COC[C@H]3O[C@@H](CC(=O)NCCN4CCCCC4)CC[C@@H]32)cc1	4	nt	nt	0	1	nt
Cc1ccccc1NC(=O)Cn1cnc2c(oc3nc4c(cc32)CCCC4)c1=O	2	0	7	0	-4	5
N=c1c2c3c(sc2nc2n1CCCCC2)CCCCC3	48*	nt	70	nt	nt	3
C[C@H]1CCCCO[C@H](CN(C)CC2CC2)[C@@H](C)CN([C@@H](C)CO)C(=O)c2cc(NC(=O)c3ccncc3)ccc2O1	-5	nt	nt	0	1	nt
CCOC(=O)c1ccc(NC(=O)c2ccccc2)cc1	36	19	114*	0	1	5
O=C(c1ccc(S(=O)(=O)NCc2ccco2)cc1)N1CCN(Cc2ccccc2)CC1	nt	-1	-3	44*	1	-2
CCCC(=O)NC(c1ccc(OC)c(OC)c1)c1cc(Cl)c2cccnc2c1O (stereo unspecified)	nt	4	-61	43*	-2	-1
C[C@@H]1CCCCO[C@H](CN(C)C(=O)Nc2ccc(C(F)(F)F)cc2)[C@H](C)CN([C@@H](C)CO)C(=O)c2cc(NC(=O)Nc3ccccc3)ccc2O1	-1	nt	nt	0	-4	nt
